Rows were chosen to be rich in hits. Some 17% of all compounds tested hit in one or more screens of this group.
HT1080NT lethal: kills 2HG-producing HT-1080-NT fibrosarcoma cells; 1.6% of 360,000 active; HT-1080-NT fibrosarcoma viability, CellTiter-Glo ATP luminescence, 48 h; Potency, µM (series often up to 46.1 µM), most hits filed as cytotoxic;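 further: NT is the 2HG producing partner of a matched IDH1 knockdown line; nearly all actives have a fitted effect of over 55% in size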
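Toxicity toward the 2HG-producing NT line was scored as %Activity, normalised to DMSO and no-cell wells, from CellTiter-Glo luminescence after 48 hours' treatment.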
DT40 TDP1 no CPT: qHTS for Inhibitors of human tyrosyl-DNA phosphodiesterase 1 (TDP1): qHTS in cells in absence of CPT; DT40 Tdp1-/- hTDP1 cells, no CPT, ATP luminescence, 48 h; Potency, µM (series often up to 46.2 µM), usual class: inhibitors; 15% of 420,000 active; further: nearly all actives have a fitted effect of over 55% in size
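Growth kinetics read by CellTiter-Glo luminescence after ≥48 hr at 37 °C. Cells: DT40 Tdp1-/- stably carrying human TDP1, 400 per well, compound exposure in the absence of CPT (DMSO vehicle).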
HT1080 IDH1KD tx: toxicity to HT-1080 IDH1 knockdown cells (counter line); AID 686971; HT-1080 IDH1 knockdown viability, ATP luminescence, 48 h; Potency, µM (highest dose often 46.1 µM), actives largely listed as cytotoxic; 2% of 360,000 active
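CellTiter-Glo luminescence after 48 h compound exposure at 37 degrees C of IDH1-knockdown HT-1080 cells in 5% FBS RPMI. %Activity scaled between DMSO wells and cell-free media wells, with curves fitted and assigned curve classes.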
HepG2 viability: kills HepG2 cells in TGF-b inhibitor counter-screen; HepG2 CAGA-GFP viability, ATP luminescence, 18 h; Potency, µM (titrated, usually from 46.1 µM), hits mostly cytotoxic; 0.76% of 410,000 active; AID 588856
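CellTiter-Glo luminescence gave cytotoxicity after 18 hours at 37 degrees C. The cells were HepG2 CAGA-GFP in 1% FBS DMEM, stimulated with 500 pg/mL TGF-beta after compound addition. %Activity was normalised to no-cell wells (complete cell-killing) and DMSO (no toxicity), and curves were fitted and classified.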
TGFb SMAD3 inh: TGF-b pathway inhibition | Potency, µM (highest dose often 46.1 µM), most hits filed as inhibitors | 1.2% of 410,000 active | HepG2 CAGA-GFP TGF-b/SMAD3 reporter, GFP fluorescence, 18 h; TGF-beta stimulated, 500 pg/mL final | AID 588855; further: nearly all actives have a fitted effect of over 65% in size
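Read-out: total well GFP (ex488/em500-530) summed from mean per-cell fluorescence. Cells: HEPG2 CAGA-GFP, 1% FBS DMEM, 18 h at 37 degrees C with 500 pg/mL final TGF-beta. Unstimulated wells served as the full-inhibition control; stimulated DMSO wells = 0%.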
DT40 TDP1 CPT: growth inhibition of DT40 Tdp1-/-;hTDP1 cells with camptothecin (screen for TDP1 inhibitors); chicken DT40 Tdp1-/-;hTDP1 cells + 20 nM CPT, ATP luminescence, 48 h; Potency, µM (top dose mostly 46.2 µM), actives largely listed as inhibitors; 12% of 420,000 active; AID 686979; further: nearly all actives have a fitted effect of over 55% in size
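Chicken DT40 Tdp1-/- cells complemented with human TDP1, 400 cells/well, exposed to compounds plus 20 nM camptothecin for at least 48 h at 37 C; viability read as ATP content by CellTiter-Glo luminescence.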
Hits are given with their value; 0 = inactive; ? = inconclusive; - = not tested or not shown. The call rests on the fitted dose curve; in most records, active means well fitted curve in the direction sought with a large enough effect; inconclusive means small, poorly fitted or top-dose-only effect, or another doubt; inactive means no such curve, though single readings can be large; an effect the other way counts as inactive or inconclusive.

SMILES | HT1080NT lethal | DT40 TDP1 no CPT | HT1080 IDH1KD tx | HepG2 viability | TGFb SMAD3 inh | DT40 TDP1 CPT
O=C(Nc1nccs1)[C@@H]1CC=C[C@@H]2CCN(C3CCCCC3)C(=O)[C@@H]21 | - | 0 | - | 0 | ? | 0
Cc1ccc(NC(=S)C2=C(O)c3ccccc3N(C)S2(=O)=O)cc1 | 0 | 20.6µM | 0 | 0 | 0 | ?
CCn1c(=O)c2cc(C(=O)NCCC(C)C)sc2c2ccccc21 | 0 | ? | 0 | 0 | 0 | 0
CCOn1c(=O)c(-c2ccc(Br)cc2)[n+]([O-])c2ccccc21 | 0 | 0 | 0 | 0 | 0 | 0
O[C@H]1C[C@H](c2ccc(Cl)cc2)N(CC2CCCCC2)C[C@@H]1n1cc(-c2ccc(F)cc2)nn1 | 0 | ? | 0 | 0 | 0 | ?
CC(C)COc1ccccc1C1CC(=O)Nc2cc3c(cc21)OCO3 (stereo not drawn) | - | 4.1µM | - | 0 | ? | 2.6µM
Cc1ccc2occ(C(c3nnnn3C3CCCC3)N3CCN(C(=O)c4ccco4)CC3)c(=O)c2c1 (stereo not drawn) | 0 | ? | ? | 0 | 0 | 16.4µM
Cc1c(C(=O)N(Cc2ccc(N(C)C)cc2)C2CCS(=O)(=O)C2)oc2ccccc12 (stereo not drawn) | 0 | ? | 0 | 0 | 0 | 29.1µM
CCN(CC)S(=O)(=O)c1ccc(N2CCN(CCOc3ccc(OC)cc3)CC2)nc1 | 0 | 20.6µM | 0 | 0 | 0 | 18.4µM
Cc1ccccc1-c1cccc([C@@H]2C[C@H]3[C@H](CON3C)CN2Cc2ccccc2)c1 | 0 | 16.4µM | ? | 0 | 14.1µM | 23.1µM
Cc1cc(C)c2nc(N(CCN(C)C)C(=O)c3ccc4ccccc4c3)sc2c1 | ? | 13µM | ? | 0 | ? | 16.4µM
CC(=O)OC(COc1cccc(C)c1)Cn1cnc2ccccc21 (stereo not drawn) | 0 | 16.4µM | 0 | 0 | 0 | ?
Cc1nsc(Nc2ccc([N+](=O)[O-])cc2)c1C#N | 0 | 2.31µM | 0 | 0 | ? | 2.59µM
CCS(=O)(=O)c1oc(-c2ccc(F)cc2)nc1S(=O)(=O)c1ccc(Br)cc1 | - | 1.16µM | - | 3.55µM | 2.82µM | 0.92µM
CC/C(C)=N/Nc1cccc([N+](=O)[O-])c1 | ? | 0 | 9.2µM | 0 | 0 | 0
Cc1ccccc1NS(=O)(=O)c1ccc(Br)s1 | - | 0 | - | 0 | 0 | 0
C#CCOc1nc2c(c(=O)n(C)c(=O)n2C)n1Cc1ccccc1 | 0 | 12µM | 0 | 0 | ? | 12µM
COc1cc(-c2noc(CN3CCN(c4cccc(Cl)c4)CC3)n2)cc(OC)c1OC | - | 21µM | - | 0 | ? | 16µM
O=C(CCNc1ccc(Cc2ccncc2)cc1)c1cccc([N+](=O)[O-])c1 | 0 | 16µM | ? | 0 | 0 | 18µM
COc1ccc(NC(=O)CN2C(=O)COc3ccc(S(=O)(=O)Nc4ccccc4)cc32)cc1 | - | 0 | - | 0 | ? | 0
CC1CCN(CCCCOc2ccc(Cl)cc2)CC1 | 0 | 0 | 0 | 0 | 0 | 0
Cc1ccc(S(=O)(=O)N=S(CCO)CCO)cc1 | 0 | 0 | 0 | 0 | 0 | 0
COc1ccccc1-c1ccc2c(c1)C(C)(Cc1cccc(C#N)c1)C(=O)N2 (stereo not drawn) | ? | 16µM | ? | 0 | ? | 21µM
OC(c1ccccc1)c1ncc(-c2cccc(OCc3ccccc3)c2)[nH]1 (stereo not drawn) | ? | ? | ? | 0 | 0 | ?
Cc1ccccc1-n1c(SCC(=O)NC2CC2)nc2ccccc2c1=O | 0 | 16µM | 0 | 0 | 0 | ?
SMILES | HT1080NT lethal | DT40 TDP1 no CPT | HT1080 IDH1KD tx | HepG2 viability | TGFb SMAD3 inh | DT40 TDP1 CPT
Cc1ccc(S(=O)(=O)N2CC(O)C2)cc1 | 0 | 0 | 0 | 0 | 0 | 0
Cc1cc(Oc2cccc3c2S(=O)(=O)N(C2CCCC2)CC(COCc2ccccc2)O3)cc(C)c1C (stereo not drawn) | ? | 16.4µM | 0 | 0 | 0 | 23.1µM
Nc1nonc1C(=O)NCCNCc1cccc(Cl)c1Cl | - | 0 | - | 0 | 0 | 0
CC1CCN(C(=S)c2ccc3c(c2)OCO3)CC1 | 0 | 0 | 0 | 0 | ? | 0
CCn1c(SCC(=O)c2ccc(C)cc2)nnc1-c1ccncc1 | 0 | 0 | 0 | 0 | 0 | 0
C=CCn1c(SCc2ccc(C(=O)OC)cc2)nnc1-c1sc(N)nc1C | 0 | 0 | 0 | 0 | 0 | 0
Clc1cncc(Cl)c1N/N=C/c1ccncc1 | 0 | ? | ? | 0 | 0 | ?
Clc1cccc(Cl)c1/C=N/Nc1c(Cl)cncc1Cl | 2.31µM | 3.26µM | 5.17µM | 0 | 0 | 2.06µM
Cc1[nH]c2ccccc2c1C(=O)/C=C/c1ccccc1 | ? | ? | ? | 0 | ? | ?
O=C(c1cccnc1)N1N=C(C2CCCCC2)CC1(O)C(F)(F)F (stereo not drawn) | 0 | 8.2µM | 0 | 0 | 0 | 6.5µM
O=C(OCc1c(-c2ccccc2)ncc2ccccc12)N1CCOCC1 | 0 | ? | 0 | 0 | 0 | ?
CC(C)CN1CCC(=O)N(CCSc2ccc(Br)cc2)CC1 | 0 | ? | 0 | 0 | ? | 20.6µM
O=C(C1CCCCC1)N1C[C@H](n2cc(C3CC3)nn2)[C@@H](O)C[C@@H]1c1ccccc1 | 0 | 0 | 0 | 0 | 0 | 0
CN(C)c1cccc2c(S(=O)(=O)NC(=O)[C@H]3O[C@@H](n4cnc5c(N)ncnc54)[C@H](O)[C@@H]3O)cccc12 | 0 | 0 | 0 | 0 | 0 | 0
COc1ccc(/C=C/C(=O)N(CC(C)C)CC(C)C)cc1Br | 0 | 16.4µM | 0 | 0 | 0 | 16.4µM
Cc1ccc2nc(NC(=O)C3CCCN(S(=O)(=O)c4cccc5nsnc45)C3)sc2c1 (stereo not drawn) | 0 | 18.4µM | 0 | 0 | 0 | ?
COc1cccc(CSc2nc3n(n2)C(c2cccs2)C(C(=O)Nc2ccccc2C)=C(C)N3)c1 (stereo not drawn) | - | 13µM | - | 0 | 0 | 21µM
CCCN(CCC)C(=O)CC(c1ccccc1)C1CCOC(C)(C)C1 (stereo not drawn) | 0 | 23µM | 0 | 0 | 0 | ?
Clc1ccccc1NCSC1=NCCS1 | 0 | 0 | 0 | 0 | 0 | 0
COc1ccccc1CNc1cc(-c2ccc(C(=O)N(C)C)cc2)ncn1 | - | 0 | - | - | - | 0
Cc1nc(N)sc1-c1csc(Nc2cccc(C(=O)O)c2)n1 | 0 | 0 | 0 | 0 | 0 | 0
O=C(Cc1ccc(Br)cc1)Nc1cccc(S(=O)(=O)N2CCOCC2)c1 | 0 | 0 | 0 | 0 | 0 | 0
CCOc1ccc(C(=O)CC(C(=O)O)N2CCCCC2)cc1 (stereo not drawn) | ? | ? | ? | 0 | ? | 13µM

Screening results: PubChem, National Center for Advancing Translational Sciences (NCATS)
